# For some of these results: Potency and affinity values are given separately.
# Key:
# Parameters in all cases: scale not given: direction of the effect not stated beside the values
# [1] = target: Protein translocase subunit SecA (Escherichia coli (strain K12)) (UniProt P10408); experiment: Assay to Identify E. coli SecA ATPase Inhibitors; format: functional; settings: 30 µM
# [2] = target: T1, Ubiquitin-activating enzyme e1, putative (Leishmania donovani (strain BPK282A1)) (UniProt E9BSI1); experiment: Leishmania donovani Ubiquitin Activating Enzyme (LdE1); format: functional; settings: 30 µM
# T1 sequence (whole entry): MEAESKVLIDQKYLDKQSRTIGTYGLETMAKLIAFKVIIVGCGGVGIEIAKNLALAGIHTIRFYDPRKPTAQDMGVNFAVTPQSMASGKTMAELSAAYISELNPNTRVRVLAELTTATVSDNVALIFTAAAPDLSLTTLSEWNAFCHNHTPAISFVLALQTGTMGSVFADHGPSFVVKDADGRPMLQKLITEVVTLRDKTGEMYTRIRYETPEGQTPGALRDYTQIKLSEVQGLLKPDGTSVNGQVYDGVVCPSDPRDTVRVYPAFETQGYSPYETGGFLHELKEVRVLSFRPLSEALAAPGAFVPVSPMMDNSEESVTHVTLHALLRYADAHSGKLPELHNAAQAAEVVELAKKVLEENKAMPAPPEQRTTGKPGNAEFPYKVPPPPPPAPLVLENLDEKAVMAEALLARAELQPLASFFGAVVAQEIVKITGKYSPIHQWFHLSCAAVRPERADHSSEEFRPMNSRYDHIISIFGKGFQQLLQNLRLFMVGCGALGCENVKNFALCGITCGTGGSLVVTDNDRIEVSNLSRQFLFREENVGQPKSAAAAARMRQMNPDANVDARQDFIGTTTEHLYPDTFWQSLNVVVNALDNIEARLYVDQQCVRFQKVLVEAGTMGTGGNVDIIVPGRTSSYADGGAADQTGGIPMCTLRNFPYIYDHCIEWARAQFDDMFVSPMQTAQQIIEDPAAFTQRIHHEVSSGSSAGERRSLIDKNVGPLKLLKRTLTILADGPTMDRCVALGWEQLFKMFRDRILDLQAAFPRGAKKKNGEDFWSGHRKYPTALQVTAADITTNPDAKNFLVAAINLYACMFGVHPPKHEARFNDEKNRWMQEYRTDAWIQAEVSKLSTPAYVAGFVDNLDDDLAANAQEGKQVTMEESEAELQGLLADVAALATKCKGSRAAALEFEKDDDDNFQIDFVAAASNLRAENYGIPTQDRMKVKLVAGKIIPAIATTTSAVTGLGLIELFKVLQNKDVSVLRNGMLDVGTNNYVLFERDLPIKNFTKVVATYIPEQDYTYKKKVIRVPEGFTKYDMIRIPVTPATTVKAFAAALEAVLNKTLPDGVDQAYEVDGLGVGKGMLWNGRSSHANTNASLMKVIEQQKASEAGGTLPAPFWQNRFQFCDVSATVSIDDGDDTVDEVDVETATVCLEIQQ
# [3] = target: AMP-activated protein kinase, AMPK (Homo sapiens) (UniProt P54646+O43741+P54619+Q9UGJ0+Q9Y478+Q13131+Q9UGI9); experiment: AMP-dependent Kinase enzyme assay. An in vitro enzyme assay that detects ADP turnover that is directly proportional to AMPK activity. This uses naive AMPK that is activated during the assay with MK-8722; format: functional; settings: 30 µM
# [4] = target: Sialic acid-binding Ig-like lectin 9 (Homo sapiens) (UniProt Q9Y336); experiment: Hs-Siglec9 ALPHAscreen SOP 20170721; settings: 10 µM
# Sialic acid-binding Ig-like lectin 9 (Homo sapiens), sequence (Q9Y336 whole entry): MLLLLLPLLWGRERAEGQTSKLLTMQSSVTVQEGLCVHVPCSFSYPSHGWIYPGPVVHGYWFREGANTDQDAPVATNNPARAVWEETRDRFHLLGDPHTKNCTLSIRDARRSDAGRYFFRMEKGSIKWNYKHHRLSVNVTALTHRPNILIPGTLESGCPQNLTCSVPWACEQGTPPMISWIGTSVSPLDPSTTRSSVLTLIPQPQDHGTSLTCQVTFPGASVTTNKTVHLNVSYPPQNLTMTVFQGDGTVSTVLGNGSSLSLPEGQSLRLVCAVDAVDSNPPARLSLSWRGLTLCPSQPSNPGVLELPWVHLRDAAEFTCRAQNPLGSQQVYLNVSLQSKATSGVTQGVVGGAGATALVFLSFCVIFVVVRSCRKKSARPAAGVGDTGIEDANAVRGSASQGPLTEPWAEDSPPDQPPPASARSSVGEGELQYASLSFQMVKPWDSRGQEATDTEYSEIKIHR
# Trypanosoma cruzi = experiment: Trypanosoma cruzi phosphomannomutase and mannose-1-phosphate guanylyltransferase assay; format: functional; settings: 10 µM
# [5] = target: T2, Arginase-2, mitochondrial (Homo sapiens) (UniProt P78540); experiment: in vitro enzyme assay to detect the production of urea directly proportional to the activity of Arginase II; format: functional; settings: 33.3 µM; further: in the data most compounds retested in dose-response had high values
# T2 sequence (whole entry): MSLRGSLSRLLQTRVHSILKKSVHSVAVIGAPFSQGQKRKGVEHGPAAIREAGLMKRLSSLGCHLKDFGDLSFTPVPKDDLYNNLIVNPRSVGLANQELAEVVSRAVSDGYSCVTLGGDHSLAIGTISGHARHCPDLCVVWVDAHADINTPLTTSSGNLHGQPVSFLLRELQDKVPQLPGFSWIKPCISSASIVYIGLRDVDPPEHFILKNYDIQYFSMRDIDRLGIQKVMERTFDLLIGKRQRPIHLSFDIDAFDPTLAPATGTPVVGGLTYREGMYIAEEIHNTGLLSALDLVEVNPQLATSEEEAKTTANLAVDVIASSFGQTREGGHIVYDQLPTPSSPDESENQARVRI
# [6] = target: T3, Proteasome subunit beta (Trypanosoma cruzi) (UniProt O96673); experiment: Trypanosoma cruzi proteasome chymotrypsin-like activity (TcProtChymo) assay.; further: in the data most compounds retested in dose-response had high values; format: functional; settings: 9.37 µM
# T3 sequence (whole entry): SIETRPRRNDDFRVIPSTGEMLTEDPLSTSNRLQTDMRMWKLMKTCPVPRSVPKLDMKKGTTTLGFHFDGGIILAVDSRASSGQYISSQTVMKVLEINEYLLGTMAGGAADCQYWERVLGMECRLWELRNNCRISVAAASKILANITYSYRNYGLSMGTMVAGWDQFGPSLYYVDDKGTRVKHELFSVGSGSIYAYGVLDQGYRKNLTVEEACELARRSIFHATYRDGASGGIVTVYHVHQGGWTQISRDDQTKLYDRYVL
# Homo sapiens = species: Homo sapiens; experiment: To identify inhibition of the IFN signalling (Jak-Stat) pathway via expression of an eGFP reporter gene under the control of an IFN-stimulated response element (ISRE) containing MxA promoter.; format: functional; settings: 30 µM
# [7] = target: T4, Tyrosyl-tRNA synthetase, putative (Trypanosoma cruzi (strain CL Brener)) (UniProt Q4DSP6); experiment: Trypanosoma cruzi tyrosyl tRNA synthetase (TcYRS) _High Tyrosine SOP; format: functional; settings: 30 µM; further: in the data most compounds retested in dose-response had high values
# T4 sequence (whole entry): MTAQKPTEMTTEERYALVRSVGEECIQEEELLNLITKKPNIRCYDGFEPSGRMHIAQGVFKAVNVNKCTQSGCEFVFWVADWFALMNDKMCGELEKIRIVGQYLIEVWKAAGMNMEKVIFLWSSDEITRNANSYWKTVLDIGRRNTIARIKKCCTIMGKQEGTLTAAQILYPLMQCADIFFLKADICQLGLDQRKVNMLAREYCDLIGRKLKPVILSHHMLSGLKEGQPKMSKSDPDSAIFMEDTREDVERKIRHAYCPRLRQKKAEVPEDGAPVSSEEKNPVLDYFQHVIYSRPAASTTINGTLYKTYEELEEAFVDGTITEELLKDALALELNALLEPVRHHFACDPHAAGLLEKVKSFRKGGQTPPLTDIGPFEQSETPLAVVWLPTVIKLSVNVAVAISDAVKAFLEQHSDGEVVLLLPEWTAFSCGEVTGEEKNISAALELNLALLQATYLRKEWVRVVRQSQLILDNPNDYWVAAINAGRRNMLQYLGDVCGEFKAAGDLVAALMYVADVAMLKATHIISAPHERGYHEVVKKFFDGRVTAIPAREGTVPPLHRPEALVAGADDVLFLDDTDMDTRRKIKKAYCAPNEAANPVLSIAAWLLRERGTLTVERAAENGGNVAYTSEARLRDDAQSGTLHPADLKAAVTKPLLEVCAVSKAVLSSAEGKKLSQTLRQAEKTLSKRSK
# [8] = target: T4, Tyrosyl-tRNA synthetase, putative (Trypanosoma cruzi (strain CL Brener)); experiment: Trypanosoma cruzi tyrosyl tRNA synthetase (TcYRS) SOP; format: functional; settings: 30 µM
# [9] = target: Chromo domain-containing protein 1 (Saccharomyces cerevisiae (strain ATCC 204508 / S288c) (Baker's yeast)) (UniProt P32657); experiment: ScCHD-1 Enzyme Inhibition Assay; format: functional; settings: 30 µM; further: in the data most compounds retested in dose-response had high values
# Chromo domain-containing protein 1 (Saccharomyces cerevisiae (strain ATCC 204508 / S288c) (Baker's yeast)), sequence (P32657 whole entry, the tested form may be a part): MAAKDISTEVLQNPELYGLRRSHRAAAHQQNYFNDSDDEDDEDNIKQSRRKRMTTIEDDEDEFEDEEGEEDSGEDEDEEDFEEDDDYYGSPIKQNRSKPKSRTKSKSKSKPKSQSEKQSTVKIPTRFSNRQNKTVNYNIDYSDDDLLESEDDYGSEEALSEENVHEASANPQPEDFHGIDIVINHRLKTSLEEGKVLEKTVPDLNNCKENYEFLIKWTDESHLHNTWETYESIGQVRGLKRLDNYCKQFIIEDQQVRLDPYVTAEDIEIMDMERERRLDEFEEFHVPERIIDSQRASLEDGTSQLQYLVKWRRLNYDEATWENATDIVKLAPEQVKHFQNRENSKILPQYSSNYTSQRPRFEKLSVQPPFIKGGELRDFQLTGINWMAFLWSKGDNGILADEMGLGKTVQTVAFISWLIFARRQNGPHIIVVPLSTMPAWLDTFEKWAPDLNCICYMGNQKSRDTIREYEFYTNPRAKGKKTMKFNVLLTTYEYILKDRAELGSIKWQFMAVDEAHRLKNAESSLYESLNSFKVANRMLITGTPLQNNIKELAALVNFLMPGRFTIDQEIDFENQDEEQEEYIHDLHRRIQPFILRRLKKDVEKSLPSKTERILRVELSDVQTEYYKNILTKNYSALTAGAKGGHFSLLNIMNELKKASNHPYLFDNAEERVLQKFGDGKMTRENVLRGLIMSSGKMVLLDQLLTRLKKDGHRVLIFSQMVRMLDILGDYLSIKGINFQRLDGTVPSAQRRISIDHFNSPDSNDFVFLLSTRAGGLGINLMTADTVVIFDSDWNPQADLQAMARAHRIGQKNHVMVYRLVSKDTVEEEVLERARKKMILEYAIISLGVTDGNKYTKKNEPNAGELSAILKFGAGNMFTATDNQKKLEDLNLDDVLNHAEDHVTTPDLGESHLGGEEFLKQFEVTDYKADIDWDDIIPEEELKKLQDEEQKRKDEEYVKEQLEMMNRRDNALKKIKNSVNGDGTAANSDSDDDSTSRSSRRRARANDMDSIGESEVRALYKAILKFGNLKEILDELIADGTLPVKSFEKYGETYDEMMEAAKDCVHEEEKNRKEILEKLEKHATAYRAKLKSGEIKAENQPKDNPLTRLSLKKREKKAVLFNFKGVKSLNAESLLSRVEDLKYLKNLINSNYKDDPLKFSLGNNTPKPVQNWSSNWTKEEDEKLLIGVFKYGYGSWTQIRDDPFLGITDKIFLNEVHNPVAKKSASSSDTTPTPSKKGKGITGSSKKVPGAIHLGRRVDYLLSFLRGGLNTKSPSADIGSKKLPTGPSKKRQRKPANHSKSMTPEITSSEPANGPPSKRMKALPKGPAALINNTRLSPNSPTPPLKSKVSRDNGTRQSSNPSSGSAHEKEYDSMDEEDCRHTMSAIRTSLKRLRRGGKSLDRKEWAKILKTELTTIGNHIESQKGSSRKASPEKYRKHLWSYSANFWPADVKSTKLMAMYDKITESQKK
# Protein translocase subunit SecA (Escherichia coli (strain K12)), sequence (P10408 whole entry): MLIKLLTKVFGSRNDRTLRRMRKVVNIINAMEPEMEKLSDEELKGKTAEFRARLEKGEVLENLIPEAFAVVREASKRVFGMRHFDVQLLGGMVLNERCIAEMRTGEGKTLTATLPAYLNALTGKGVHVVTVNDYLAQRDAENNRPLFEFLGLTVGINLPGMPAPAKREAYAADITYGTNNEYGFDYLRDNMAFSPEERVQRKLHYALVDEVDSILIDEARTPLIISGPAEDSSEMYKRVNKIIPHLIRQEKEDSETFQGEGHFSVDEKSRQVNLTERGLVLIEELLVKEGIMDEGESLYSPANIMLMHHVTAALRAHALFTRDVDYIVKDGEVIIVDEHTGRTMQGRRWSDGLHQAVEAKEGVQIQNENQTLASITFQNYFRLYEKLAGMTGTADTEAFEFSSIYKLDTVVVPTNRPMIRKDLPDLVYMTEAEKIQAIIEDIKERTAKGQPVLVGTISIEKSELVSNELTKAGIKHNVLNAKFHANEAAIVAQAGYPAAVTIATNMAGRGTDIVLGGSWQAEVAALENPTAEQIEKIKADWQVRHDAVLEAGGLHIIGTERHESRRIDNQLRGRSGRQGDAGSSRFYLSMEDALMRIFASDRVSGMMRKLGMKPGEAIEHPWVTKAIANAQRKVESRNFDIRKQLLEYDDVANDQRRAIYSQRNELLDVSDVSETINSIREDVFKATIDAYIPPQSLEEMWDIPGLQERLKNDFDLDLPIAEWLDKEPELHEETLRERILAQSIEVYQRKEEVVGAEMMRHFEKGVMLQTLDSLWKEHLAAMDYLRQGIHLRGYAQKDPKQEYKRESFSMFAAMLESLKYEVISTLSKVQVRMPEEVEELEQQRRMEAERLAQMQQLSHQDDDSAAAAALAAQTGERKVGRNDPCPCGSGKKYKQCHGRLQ
SMILES,Percent Effect [1],Percent Effect [2],Percent Effect [3],Percent Effect [4],Percent Effect (Trypanosoma cruzi),Percent Effect [5],Percent Effect [6],Percent Effect (Homo sapiens),Percent Effect [7],Percent Effect [8],Percent Effect [9]
COc1ncccc1NC(=O)NCC1CCS(=O)(=O)C1 (stereo not given),-2.59%,20.8%,-3.16%,6.78%,-0.936%,-3.92%,4.22%,-12.2%,5.83%,12.2%,-8.21%
CC(C)C(NC(=O)NCCNc1ccccn1)c1cccs1 (stereo not given),-6.06%,18.2%,-14.7%,6.36%,-0.187%,4.98%,10.8%,8.29%,9.71%,26.8%,-7.99%
O=C(NC(Cc1ccsc1)c1nccs1)C1CCOCC1 (stereo not given),-2.92%,9.46%,12.2%,0.886%,-4.74%,-0.232%,3.12%,10.9%,1.07%,9.09%,7.79%
CN(Cc1ccsc1)C(=O)Nc1ccc(S(=O)(=O)N(C)C)cc1,-1.98%,17.7%,-2.37%,-9.54%,-1.79%,-0.38%,-0.0819%,-7.23%,6.4%,21.5%,-6.52%
Cc1cccnc1NC(=O)C(C)Cn1nc(C(F)(F)F)cc1C (stereo not given),-1.64%,-4%,2.53%,4.76%,-3.73%,-1.94%,11.8%,-10.4%,3.17%,2.56%,-1.89%
